“And” between values parts separate entries of the source, which are not always exact repeats. Equal values may be shown once. Inconclusive results are not listed. The source made the active and inactive calls. Calls follow the shape of the dose curve; as a rule, active = well fitted inhibition curve with a large enough effect; inconclusive = small, poorly fitted or top-dose-only effect; inactive = no such curve, though single readings can be large or run the other way.
target: Tyrosine-protein kinase Yes (Homo sapiens) (UniProt P07947); test: qHTS for small molecule inhibitors of Yes1 kinase: Primary Screen (AID 686947); settings: Yes1 kinase biochemical qHTS inhibition; series mostly up to 76.9 µM; activity change, negative = inhibition: at the top concentration; also: nearly all actives have a fitted effect of over 60% in size;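 as to activity change, negative = inhibition: plate controls were DMSO with enzyme for no effect and no-enzyme DMSO wells for full effect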
Sequence (P07947 whole entry, looked up): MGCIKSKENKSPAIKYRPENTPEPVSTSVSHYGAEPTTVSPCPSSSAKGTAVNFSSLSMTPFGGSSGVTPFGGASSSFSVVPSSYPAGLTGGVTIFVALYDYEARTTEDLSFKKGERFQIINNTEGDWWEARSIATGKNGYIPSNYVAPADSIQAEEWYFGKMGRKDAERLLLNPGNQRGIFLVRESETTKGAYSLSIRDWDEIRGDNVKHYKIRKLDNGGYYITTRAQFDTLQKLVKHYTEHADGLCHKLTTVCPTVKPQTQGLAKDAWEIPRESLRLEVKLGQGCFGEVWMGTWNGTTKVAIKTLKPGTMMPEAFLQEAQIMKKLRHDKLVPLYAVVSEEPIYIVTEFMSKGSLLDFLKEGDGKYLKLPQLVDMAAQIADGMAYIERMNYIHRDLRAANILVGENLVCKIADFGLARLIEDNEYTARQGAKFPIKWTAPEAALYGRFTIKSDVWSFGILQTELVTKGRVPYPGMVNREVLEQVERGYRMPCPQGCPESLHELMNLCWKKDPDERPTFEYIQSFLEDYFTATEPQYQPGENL
Outline: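 In this qHTS format, inhibition is expressed relative to DMSO controls with enzyme (maximum) and without enzyme (minimum). The 60 min room-temperature reaction uses 0.1 mM ATP, with ADP detected by luminescence.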
Potency is read from the fitted curve at half-maximal effect.

Row | SMILES | activity change, negative = inhibition | Potency
1 | COc1ccc2c(c1)CC[C@@H](CN(C)CC(=O)O)[C@H]2c1ccccc1 | 8.45% (inactive) | 
2 | CC(C)CC(=O)Nc1n[nH]c2c1CN(C(=O)C1CCN(C)CC1)C2(C)C |  | 12200 nM (active)
3 | Nc1cc(C(F)(F)F)c(-c2cc(N3CCOCC3)nc(N3CCOCC3)n2)cn1 | -21.5% (inactive) | 
4 | C=CC(=O)Nc1cc2c(Nc3ccc(F)c(Cl)c3)ncnc2cc1C#CC(C)(C)N1CCN(C)CC1 |  | 97.2 nM (active)
5 | CC(C)(C)OC(=O)Nc1ccc(-c2cc(C(=O)NCCCCCCC(=O)NO)no2)cc1 | 5.27% (inactive) | 
6 | CC(=O)SC[C@@H](C)C(=O)N1CCC[C@H]1C(=O)N[C@@H](Cc1ccccc1)C(=O)O | 4.51% (inactive) | 
7 | Clc1ccc2ncc(-c3cccc(NC4CNC4)n3)n2c1 |  | 274 nM (active)
8 | CCCCc1nc2cc(C=CC(=O)NO)ccc2n1CCN(CC)CC | -7.2% (inactive) | 
9 | O=C(NCCS(=O)(=O)c1ccc(C(F)(F)F)cn1)c1ccc(Cl)cc1 | 7.72% (inactive) | 
10 | Cc1cc(Nc2cc(N3CCN(C)CC3)nc(C=Cc3ccccc3)n2)n[nH]1 |  | 30.7 nM (active)
11 | Cc1cn2c(-c3cn[nH]c3)cnc2c(Nc2ccc(C(=O)N3CCNCC3)cc2F)n1 |  | 21800 nM (active)
12 | C=CCn1c(=O)c2cnc(Nc3ccc(N4CCN(C)CC4)cc3)nc2n1-c1cccc(C(C)(C)O)n1 |  | 43.4 nM (active)
13 | Nc1nc(-c2nn(Cc3ccccc3F)c3ncccc23)nc(N)c1N1CCOCC1 | 3.82% (inactive) | 
14 | CC(NCc1ccc2c(c1)nc(NC(=O)c1ccc(-c3cn[nH]c3)s1)n2CC(C)(C)O)C(C)(C)C (stereo unspecified) |  | 5.5 nM (active) and 0.2 nM (active)
15 | O=C(C=Cc1c(C(=O)O)[nH]c2cc(Cl)cc(Cl)c12)Nc1ccccc1 | 5.68% (inactive) | 
16 | CC(=O)OCCN1C(=O)c2c(C)nc3ccc(S(=O)(=O)N4CCOCC4)cc3c2C1=O | -14.2% (inactive) | 
17 | O=C(C=Cc1cccnc1)NCCCCC1CCN(C(=O)c2ccccc2)CC1 | 8.57% (inactive) | 
18 | CC[C@@H]1C(=O)N(C)c2cnc(Nc3ccc(C(=O)NC4CCC(N5CCN(CC6CC6)CC5)CC4)cc3OC)nc2N1C(C)C (stereo partly specified) | -28.2% (inactive) | 
19 | O=C(O)c1ccc2c(c1)nc(Nc1cccc(Cl)c1)c1ccncc12 |  | 487 nM (active)
20 | CC1(C)OC2=C(C(=O)c3ccccc3C2=O)[C@H](NCc2ccccc2)[C@H]1O | -28.3% (inactive) | 
21 | COc1ccc(CC2SC(=O)NC2=O)cc1C(=O)NCc1ccc(C(F)(F)F)cc1 (stereo unspecified) | 9.25% (inactive) | 
22 | c1ccc2c(CCNc3ccc(Nc4ccncc4)cc3)c[nH]c2c1 | -7.69% (inactive) | 
23 | O=C(NC1CCNCC1)c1[nH]ncc1NC(=O)c1c(Cl)cccc1Cl | -1.88% (inactive) | 
24 | CC(C)(O)CCc1ccc(OCc2cc(-c3cccc(OC(F)F)c3)c3ncccc3c2)cc1 | 3.68% (inactive) | 
25 | COc1cc(C(C)C)c2c(c1)S(=O)(=O)N(COc1cc(=O)n3cccc(OCCN4CCCCC4)c3n1)C2=O | -3.66% (inactive) | 
26 | Cc1cnc(-c2cnc(NCCNc3ccc(C#N)cn3)nc2-c2ccc(Cl)cc2Cl)[nH]1 | 78.3% (inactive) | 
